In all, about 5,500 compounds went through this assay and about 2,000 (36%) were called active. Inconclusive results (about 18%) are left out. Cut-off read from the data, not from the text of the source: active = normalized growth mostly below about 0.91 (no sharp cut-off); inconclusive = no clear call, values can overlap the other calls; inactive = mostly above about 0.92. Some of the results follow.
Test: chemical genetic growth profiling, strain panel (AID 1159580);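 note: tested at 20 µM; growth read once vehicle control cultures reached saturation at 30 °C; 1 = growth at the plate median or of vehicle wells; lower values mean less growth of the strain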
Conditions: S. cerevisiae deletion strains, growth OD

Measured: normalized growth

CC(CC(=O)C1OC1(C)C)C1C(=O)CC2(C)C3=CCC4C(C)(C)C(OC5OCC(O)C(O)C5O)CCC45CC35C(O)CC12C (configuration not stated)
inactive: locus YAL021C, strain ccr4, stronger effect = lower value 1.03 | locus YAL026C, strain drs2, stronger effect = lower value 1.01 | locus YAL030W, strain snc1, stronger effect = lower value 1.04 | locus YBL061C, strain skt5, stronger effect = lower value 1.02 | locus YBR009C, strain hhf1, stronger effect = lower value 1.02 | locus YBR023C, strain chs3, stronger effect = lower value 1.01 | locus YBR171W, strain sec66, stronger effect = lower value 1.03 | locus YBR231C, strain swc5, stronger effect = lower value 1.02 | locus YBR279W, strain paf1, stronger effect = lower value 1.02 | locus YCL011C, strain gbp2, stronger effect = lower value 1.02 | locus YCL016C, strain dcc1, stronger effect = lower value 1 | locus YCL061C, strain MRC1, stronger effect = lower value 1.02 | locus YCL069W, strain vba3, stronger effect = lower value 1.01 | locus YCR088W, strain abp1, stronger effect = lower value 1.02 | locus YDL005C, strain med2, stronger effect = lower value 1.03 | locus YDL040C, strain nat1, stronger effect = lower value 1.02 | locus YDR001C, strain nth1, stronger effect = lower value 1.02 | locus YDR069C, strain doa4, stronger effect = lower value 1.03 | locus YDR137W, strain rgp1, stronger effect = lower value 1.04 | locus YDR159W, strain sac3, stronger effect = lower value 1.04 | locus YDR195W, strain ref2 1.01 | locus YDR297W, strain sur2, stronger effect = lower value 1.02 | locus YDR334W, strain swr1, stronger effect = lower value 1.01 | locus YDR335W, strain msn5, stronger effect = lower value 1.02 | locus YDR392W, strain spt3, stronger effect = lower value 1.03 | locus YEL003W, strain gim4, stronger effect = lower value 1.02 | locus YEL037C, strain rad23, stronger effect = lower value 1.04 | locus YEL061C, strain CIN8 (second series), stronger effect = lower value 1.02 | locus YER015W, strain faa2, stronger effect = lower value 1.02 | locus YER016W, strain bim1, stronger effect = lower value 1.02 | locus YER111C, strain swi4, stronger effect = lower value 1.03 | locus YER155C, strain BEM2 (second series), stronger effect = lower value 1.03 | locus YFR010W, strain ubp6, stronger effect = lower value 1.03 | locus YGL167C, strain pmr1, stronger effect = lower value 1.03 | locus YGL173C, strain kem1, stronger effect = lower value 1.02 | locus YGL227W, strain vid30, stronger effect = lower value 1.02 | locus YGL240W, strain doc1, stronger effect = lower value 1.03 | locus YGL253W, strain hxk2, stronger effect = lower value 1.01 | locus YHR013C, strain ard1, stronger effect = lower value 1.08 | locus YHR027C, strain rpn1, stronger effect = lower value 1.02 | locus YHR142W, strain chs7, stronger effect = lower value 1.01 | locus YJL092W, strain hpr5, stronger effect = lower value 1.02 | locus YJL095W, strain BCK1 (second series), stronger effect = lower value 1.03 | locus YJL115W, strain asf1, stronger effect = lower value 1.01 | locus YJL129C, strain trk1, stronger effect = lower value 1.01 | locus YJL154C, strain vps35, stronger effect = lower value 1.02 | locus YJL164C, strain tpk1, stronger effect = lower value 1.01 | locus YJL166W, strain qcr8, stronger effect = lower value 1.02 | locus YJL187C, strain SWE1, stronger effect = lower value 1.02 | locus YKL160W, strain elf1, stronger effect = lower value 1.03 | locus YKR026C, strain gcn3, stronger effect = lower value 1.03 | locus YKR091W, strain srl3, stronger effect = lower value 1.03 | locus YLL001W, strain dnm1, stronger effect = lower value 1.01 | locus YLL026W, stronger effect = lower value 1.02 | locus YLL041C, strain sdh2, stronger effect = lower value 1.01 | locus YLR027C, strain aat2, stronger effect = lower value 1.03 | locus YLR221C, strain rsa3, stronger effect = lower value 1.02 | locus YLR258W, strain gsy2, stronger effect = lower value 1.01 | locus YLR262C, strain YPT6 (second series), stronger effect = lower value 1.05 | locus YLR320W, strain mms22, stronger effect = lower value 1.04 | locus YLR342W, strain FKS1, stronger effect = lower value 1.01 | locus YLR357W, strain rsc2, stronger effect = lower value 1.02 | locus YLR370C, strain arc18, stronger effect = lower value 1.02 | locus YLR384C, strain iki3, stronger effect = lower value 1.02 | locus YML120C, strain ndi1, stronger effect = lower value 1.02 | locus YMR058W, strain fet3, stronger effect = lower value 1.02 | locus YMR125W, strain sto1, stronger effect = lower value 1.03 | locus YMR129W, stronger effect = lower value 1.02 | locus YMR205C, strain PFK2, stronger effect = lower value 1.03 | locus YMR231W, strain pep5, stronger effect = lower value 1.01 | locus YNL071W, strain lat1, stronger effect = lower value 1.01 | locus YNL209W, strain ssb2, stronger effect = lower value 1.02 | locus YNL248C, strain rpa49, stronger effect = lower value 1.02 | locus YNL322C, strain KRE1 (second series), stronger effect = lower value 1.03 | locus YNR049C, strain mso1, stronger effect = lower value 1.02 | locus YOR001W, strain rrp6, stronger effect = lower value 1.02 | locus YOR070C, strain gyp1, stronger effect = lower value 1.01 | locus YOR080W, strain dia2, stronger effect = lower value 1.03 | locus YOR083W, strain WHI5, stronger effect = lower value 1.02 | locus YOR106W, strain vam3, stronger effect = lower value 1.03 | locus YOR265W, strain rbl2, stronger effect = lower value 1.01 | locus YOR270C, strain vph1, stronger effect = lower value 1.02 | locus YOR290C, strain snf2, stronger effect = lower value 1.02 | locus YPL051W, strain arl3, stronger effect = lower value 1.02 | locus YPL078C, strain atp4, stronger effect = lower value 1.02 | locus YPL106C, strain sse1, stronger effect = lower value 1.04 | locus YPL240C, strain hsp82, stronger effect = lower value 1.04

From PubChem BioAssay AID1159580 (chemical genetic matrix, 2015)
